The source of these data is PubChem BioAssay (Tox21).

Inconclusive results are not listed. Where a call stands in place of a potency, no number is given. The source made the active and inactive calls. The call rests on the fitted dose curve.
Potency means the concentration at half of the fitted maximal effect.

This assay in a line: qHTS assay to identify small molecule agonists of H2AX - cell viability counter screen (AID 1224847). Further: nearly all actives have a fitted effect of over 30% in size. On activity change, negative = cytotoxicity: top concentration of the series differs between compounds. The conditions noted are these: CHO-K1 viability, CellTiter-Glo luminescence, 3 h; series mostly up to 154 µM. The text has this:
National Center for Advancing Translational Sciences [NCATS]
NIH Chemical Genomics Center [NCGC]
U.S. Environmental Protection Agency [EPA]
National Institutes of Environmental Health Sciences [NIEHS]
National Toxicology Program [NTP]
U.S. Food and Drug Administration [FDA]
HTRF phospho-H2AX (Ser139) assay (Cisbio Bioassays, US) enables the quantitative detection of the histone variant H2AX when phosphorylated on serine 139. When double-stranded DNA breaks, either by ionizing radiation or endogenous physiological processes, H2AX becomes phosphorylated at Ser139. This phospho-Ser139 serves as a sensitive biomarker for the detection of such breaks, localizing the site of DNA repair. So, HTRF phospho-H2AX Ser139 is a pertinent assay to study genome stability, the cell cycle, DNA repair, and it serves as a biomarker for cancer, and to understand aging. Wild type CHO-K1 cells were used to identify the inducers of Phospho-H2AX Ser 139 from the Tox21 compound collections. Also cytotoxicity of the Tox21 10K compound library against the CHO-K1 cell line was tested by measuring the cell viability using CellTiter-Glo assay (Promega, Madison, WI).
Tox21 Assay Protocol Summary:
The CHO-K1 cells suspended in culture medium containing 10% FBS were dispensed at 1000 cells/ 3 ul/well in 1536-well white wall/solid bottom plates (Greiner Bio-One North America, NC) using a Multidrop Combi (Thermo Fisher Scientific Inc., Waltham, MA). After the assay plates were incubated at 37C overnight, 23 nl of compounds at 15 concentrations (from 5-48 columns) or positive control (from 1 to 4 columns) were transferred to the assay plates using a Pintool station (Wako, San Diego, CA) into each well resulting in a final DMSO concentration of 0.76%. After 3hr incubation at 37C, 3 uL/well CellTiter-Glo luminescent cell viability reagent (Promega Corporation, Madison, WI) was added using a Flying Reagent Dispenser (FRD) (Aurora Discovery, CA). After incubation at room temperature for 30 min, the luminescence intensity was read using a ViewLux plate reader (PerkinElmer, Waltham, MA).
For the compound `Nc1[nH]c(=O)ncc1F`, the Potency result was “inactive”. Same read-out and setting: then `C=CC(=O)N1CCOCC1`, with “inactive”; and `Nc1ccn(C2CO[C@H](CO)O2)c(=O)n1` (stereo not given in full), with “inactive”; and `OC1OC[C@@H](O)[C@H](O)[C@H]1O` (stereo not given in full), with “inactive”. As for `CC/C=C\C#N`, the Potency entry was “inactive”. With `C#CC(O)C(CC)CCCC` (stereo not given), the Potency entry was “inactive”.

As for `CCN(CC)C(=O)c1ccc(O)c(OC)c1`, the Potency result was “inactive”.

For `C/C=C1\C(=O)C[C@H]2[C@@H]3CCC4=CC(=O)CC[C@]4(C)[C@H]3CC[C@]12C`, the Potency is 55.5 µM (active). Take `O=C(O)c1ccc[n+]([O-])c1`: the Potency result is “inactive”.

`CC(C)COC(=O)C(C)C`: the Potency entry was “inactive”. `NC(CS)C(=O)O` (stereo not given): the Potency entry was “inactive”. For `O=C(O)Cc1cc(I)c(Oc2cc(I)c(O)c(I)c2)c(I)c1`, the Potency entry is “inactive”.

As for `Fc1ccccc1-c1ccccc1`, the Potency result was “inactive”. As for `C1C2OC2C2C1C1CC2C2OC12` (stereo not given), the Potency result is “inactive”. Regarding `Cc1cc(C)c(NC(=O)CN(CC(=O)O)CC(=O)O)c(C)c1Br`, the Potency result is “inactive”. The same measure, in the same setting: then `OCCN1C[C@H](O)[C@@H](O)[C@H](O)[C@H]1CO`, with “inactive”.

In the case of `CC(C)N1C(=O)c2ccccc2C1=O`, the Potency entry is “inactive”. As to `C=C(C)C(=O)OCCCCCCCCCCCCCCCCCC`, the activity change, negative = cytotoxicity is 1.51% [at 31.6 µM] (inactive). Take `CCCCOCC(C)OCC(C)O` (stereo not given): the Potency result was “inactive”.

As to `FC(F)(F)C(F)(F)C(F)(F)C(F)(F)C(F)(F)C(F)(F)C(F)(F)C(F)(F)C(F)(F)C(F)(F)F`, the activity change, negative = cytotoxicity is 0.329% [at 14 µM] (inactive).

For the compound `O=[N+]([O-])c1ccc(CCO)cc1`, the Potency entry was “inactive”. Turning to `CCN(CC)S(=O)(=O)c1ccc(C(=O)O)cc1`, the Potency result is “inactive”. As to `NC(N)=NS(=O)(=O)c1ccc(N)cc1`, the Potency result was “inactive”. On to `CCC(=O)c1cccc(Cl)c1`, for which the Potency entry was “inactive”. With `Cc1ccccc1Br`, the Potency result was “inactive”. In the case of `COc1cc(O)cc(O)c1`, the Potency entry was “inactive”.

Take `Cc1nccn1CC1CCc2c(c3ccccc3n2C)C1=O` (stereo not given): the Potency entry is “inactive”. With `C=C(C)[C@@H]1CCC2=CC(=O)C[C@@H](C)[C@]2(C)C1`, the Potency result is “inactive”.

With `CC1=CCC2C(C1)C2(C)C` (stereo not given), the Potency result is “inactive”. Regarding `NC(=S)Nc1cccc2ccccc12`, the activity change, negative = cytotoxicity is 1.9% [at 14 µM] (inactive). As for `CC(C)(C)OC(=O)N1C[C@@H](F)C[C@H]1C(=O)O`, the Potency entry is “inactive”. The same measure, in the same setting: then `Oc1ccc2c(c1)OC[C@@H](N1CCC(O)(c3ccc(F)cc3)CC1)[C@H]2O`, with “inactive”; and `C#CC(C)(O)CC(C)C` (stereo not given), with “inactive”. `C=C(C)C(=O)OCCC(C)OC(=O)C(=C)C` (stereo not given): the Potency entry is “inactive”.

With `Cc1ccc(Nc2ccc(O)c3c2C(=O)c2ccccc2C3=O)cc1`, the Potency result was “inactive”. For `CC(C=O)Cc1ccc(C(C)C)cc1` (stereo not given), the Potency entry is “inactive”. On to `O=Cc1ccccc1[N+](=O)[O-]`, for which the Potency entry was “inactive”.

Regarding `CC(C)=CCC/C(C)=C/C(=O)O`, the Potency result is “inactive”. Still for that read-out and setting: then `CCCCCCCCN(C)CCCCCCCC`, with “inactive”; and `C#CC(O)CCCCC` (stereo not given), with “inactive”.
